In the library only some 4% were active in any assay of this set; here they are far more common.
D1 ag: human D1 receptor agonism; HEK293 T-REx D1 cells, calcium flux, agonist mode; 360,000 tested, 1% active; activation, % at 2 µM; P21728; note: 0% is about no effect
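Inducible HEK293 T-REx D1 cells, force-coupled to calcium signalling, were plated at 4000 cells/well with tetracycline and held overnight at 30 C. After no-wash calcium dye loading, compound-evoked calcium rise over 180 s flagged agonists.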
TRHR enhancer: TRH receptor (human) allosteric enhancement; P34981; TRHR cells, fluo-8 calcium fluorescence, EC20 TRH enhancement; enhancement, % at 2 µM; 360,000 tested, 0.66% active; in the data active = enhancement above about 30%; note: 0% is about no effect
Target sequence (P34981 whole entry, looked up): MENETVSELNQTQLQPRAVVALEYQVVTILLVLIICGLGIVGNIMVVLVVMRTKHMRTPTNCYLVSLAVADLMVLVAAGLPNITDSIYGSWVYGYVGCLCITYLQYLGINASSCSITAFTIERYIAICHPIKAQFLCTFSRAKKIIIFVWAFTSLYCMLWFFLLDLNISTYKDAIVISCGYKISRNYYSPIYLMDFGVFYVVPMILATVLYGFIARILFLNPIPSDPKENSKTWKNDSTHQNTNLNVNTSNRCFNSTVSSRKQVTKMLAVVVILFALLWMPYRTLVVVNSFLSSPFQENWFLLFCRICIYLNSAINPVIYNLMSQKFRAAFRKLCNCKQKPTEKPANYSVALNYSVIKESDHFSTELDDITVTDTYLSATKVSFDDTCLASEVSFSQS
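Enhancer read-out: after compound pinning and an initial kinetic agonist-mode read, an EC20 of TRH (10 nM final) was injected and fluo-8 calcium signal (Ex 480/Em 530) followed at 1 s/cycle for 100 cycles in TRHR-expressing cells.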
D1 antagonist: blocks dopamine activation of the human D1 receptor | P21728 | HEK293 TREx D1 cells, calcium flux, dopamine EC80; active compounds read low | AID 504652 | 360,000 tested, 3.2% active | activity change, negative = inhibition, % at 10 µM; in the data active = activity change below about -30%; note: % is set by controls: 0 for no effect and ±100 for the full control effect
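Cells carrying a force-coupled, tetracycline-inducible human D1 receptor report calcium flux. Each well gets a 10 s baseline, compound with 180 s monitoring, then an EC80 dopamine stimulus with a second 180 s kinetic read.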
Glioma ERSR ind: inducers of ER stress response in human glioma cells | AID 602332 | 420,000 tested, 0.02% active | Potency, µM, for inactives: at the highest dose activation, most hits filed as activators | U87-MG GRP78 promoter luciferase reporter, 16 h; active = well fitted activation curve with a large enough effect; note: potency is the fitted concentration of half-maximal effect; series mostly up to about 76 µM; % of control where 0% means no effect; nearly all actives have a fitted effect of over 35% in size
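ERSR induction read as luciferase luminescence (Bright-Glo, 10 min at room temperature) in stably transfected human U87-MG glioma cells exposed to compounds for 16 h, using GRP78 as sensor.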
D1 potentiator: human D1 dopamine receptor positive modulation | P21728 | HEK293 TREx D1 cells, calcium flux, dopamine EC20 potentiation | potentiation, % at 10 µM | 360,000 tested, 0.036% active | AID 504651; in the data active = potentiation above about 30%; note: 0% is about no effect
TRHR ag: TRH receptor (human) agonism; 360,000 tested, 0.18% active; P34981; activation, % at 2 µM; AID 493084; TRHR cells, calcium flux fluo-8, FDSS agonist mode; note: 0% is about no effect
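Read-out: compound-evoked intracellular calcium rise in TRHR cells, fluo-8 dye, kinetic FDSS fluorescence at 1 s/cycle following a 10-cycle baseline. Cells cultured overnight before dye loading (30 min–1.5 h, RT).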
Numbers without * were called inactive; . = no result given; ! = not confirmed by another sample. Cut-off read from the data, not from the text of the source, unless noted: active = activation above about 30%; inactive = the rest.

SMILES	D1 ag	TRHR enhancer	D1 antagonist	Glioma ERSR ind	D1 potentiator	TRHR ag
NC(=O)c1ccc(C(=O)N/N=C/c2cccc(Oc3ccccc3)c2)cc1	4	36*	22	3%	3	1
O=[N+]([O-])c1nn(-c2ccc(Cl)cc2)n(O)c1=NCc1ccncc1	5	-6	-42*	-1%	-5	-2
CC(=O)Nc1ccc(S(=O)(=O)N2CCN(Cc3cccs3)CC2)cc1	9	23	-39*	-4%	-5	0
CC(C)c1ccc(-n2nnnc2SCC(=O)NC2CC2)cc1	4	-3	6	2%	2	0
O=C(/C=C/c1ccccc1)N1CCCC1CO (stereo not given)	.	.	.	-4%	.	.
COc1ccc(Cn2ccc3nc(C)c(C(=O)N4CCN(c5ccccc5OC)CC4)cc3c2=O)cc1	-1	-2	-33*	-3%	-1	0
Cc1cc(C)c(OCCCNCc2ccccc2)c(Br)c1	37*	-1	0	-5%	-1	1
COc1ccc(N2CCN(C(C)C(=O)Nc3nnc(C)s3)CC2)cc1 (stereo not given)	2	32*	-3	-6%	-6	1
COc1ccccc1N1CCN(S(=O)(=O)c2cn(C)c(=O)n(C)c2=O)CC1	0	0	-36*	-5%	-13	0
O=C(Nc1cccc([N+](=O)[O-])c1)Nc1ccc2c(c1)OCCO2	18	16	-40*	6%	-7	1
CN(c1ccc(C(=O)Nc2ccc(CC#N)cc2)cc1)S(C)(=O)=O	3	3	-34*	-2%	-3	1
CCOc1ccc(-n2c(C)cc(/C=N/Nc3nc(C)cc(=O)[nH]3)c2C)cc1	3	3	-35*	-1%	-4	-1
COc1ccc(OC)c(N/C(=N/C(=S)Nc2ccccc2)Nc2nc(C)cc(C)n2)c1	2	3	-31*	-3%	-8	0
O=C(NCCc1ccccc1)C1CCCN(c2ncnc3c2nc2n3CCCCC2)C1 (stereo not given)	1	1	2	0%	-5	-1
CC(=O)c1cccc(NC(=O)C(C)OC(=O)Cc2n[nH]c(=O)c3ccccc23)c1 (stereo not given)	0	-1	-34*	0%	-9	0
CCN(c1ccc(OC)cc1)S(=O)(=O)c1nnc(NC(=O)CC(C)C)s1	0	-2	5	-2%	-2	-1
CCn1c(-c2ccccc2F)nc2cc(NC(C)=O)cc(C(=O)N3CCCC3c3nccs3)c21 (stereo not given)	.	.	.	-5%	.	.
Cn1c(CCN2CCCC2)nc2cc(NS(=O)(=O)c3ccc(Cl)cc3)ccc21	25	-3	-24	-10%	-3	1
COC(=O)c1cc(NC(=O)Cn2nc(-c3ccc(C)c(C)c3)ccc2=O)cc(C(=O)OC)c1	1	4	8	-2%	1	1
CCc1ccc(NC(=O)C2=CC(c3ccc4c(c3)OCO4)=NS(=O)(=O)N2C)cc1	1	-4	-26	0%	2	0
Cc1cn(C)c(CC(=O)Nc2cccc(C#N)c2)c1C(=O)O	0	32*	-14	-3%	-2	0
O=C(NCc1ccccc1)c1ccc(C2SCC(=O)N2Cc2ccccc2)cc1 (stereo not given)	34*	-4	0	-3%	-5	0
CCc1nc2ccc(C(=O)Nc3cccc(C(C)=O)c3)cc2nc1CC	0	1	7	4%	5	-1
Cn1c(=O)c2c(nc(CN3CCN(C(=O)c4ccco4)CC3)n2CCc2ccccc2)n(C)c1=O	0	-1	-74*	2%	2	-1
COc1ccc(CN2C(=O)c3ccccc3C(/C=N\OCc3ccc(C)cc3)C2=O)cc1 (stereo not given)	8	-10	13	1%	-4	2
Cc1[nH]nc2c1C(c1ccco1)C(C#N)=C(N)O2 (stereo not given)	-1	16	-8	-4%	-4	-1
CCOC(=O)c1cc(CNC(=O)c2c(C)oc3c2CCCC3)c(C)o1	0	14	-4	2%	-11	0
COc1cccc(/C=C/C(=O)OCC(=O)Nc2cccc(S(=O)(=O)N3CCCCC3)c2)c1OC	4	34*	-24	-3%	6	0
Nc1c(C(=O)N/N=C/c2cccnc2)oc2nc(-c3ccco3)cc(-c3ccco3)c12	4	-12	-31*	-1%	-3	3
